# Measured values as given in the supplement of paper PMC10849652.
# Of roughly 7,900 targets only a part is listed; those with a hit were picked by preference. About 0.6% of all pairs of compound and target were hits. A number with no mark means an inactive call.
# What was measured:
# Assay in all cases: log2 fold change, soluble protein after heating vs DMSO (PISA); higher = thermal stabilisation; K562 cells, 10 uM, 30 min; active = over 0.2 and 3.5 SD of the protein, either way, in both replicates (recomputed)
# [1] = compound: COC1=CC=C(C=C1)CN2C=CC3=C2C=C(C=C3)C(=O)NO
# Method in brief: (§1)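 Soluble protein was quantified by TMTpro 16plex LC-MS/MS after channel sums were equalised. It was obtained as the supernatant after 21,000xg for 90 min from pooled aliquots of K562 cells (2×10^6 cells/mL, 10 μM compound, 30 min) heated for 3 min across 48°C-58°C and extracted in PBS with 0.5% NP-40 at 4°C. Thermal stability values are relative to control samples and come from duplicates. They are given as log2 fold changes.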
# filanesib = compound: CON(C)C(=O)N1N=C(c2cc(F)ccc2F)S[C@@]1(CCCN)c1ccccc1 [filanesib]
# Method in brief: as §1
# zotarolimus = compound: CO[C@H]1C[C@@H]2CC[C@@H](C)[C@@](O)(O2)C(=O)C(=O)N2CCCC[C@H]2C(=O)O[C@H]([C@H](C)C[C@@H]2CC[C@H](n3cnnn3)[C@H](OC)C2)CC(=O)[C@H](C)/C=C(\C)[C@@H](O)[C@@H](OC)C(=O)[C@H](C)C[C@H](C)/C=C/C=C/C=C/1C [zotarolimus]
# Method in brief: as §1
# idasanutlin = compound: COc1cc(C(=O)O)ccc1NC(=O)[C@@H]1N[C@@H](CC(C)(C)C)[C@](C#N)(c2ccc(Cl)cc2F)[C@H]1c1cccc(Cl)c1F [idasanutlin]
# Method in brief: as §1
# alisertib = compound: COc1cc(Nc2ncc3c(n2)-c2ccc(Cl)cc2C(c2c(F)cccc2OC)=NC3)ccc1C(=O)O [alisertib]
# Method in brief: as §1
# [2] = compound: COc1cc2nc(-c3cc(F)ccc3O)nc(N[C@@H]3CNC[C@H]3C(C)(C)O)c2cc1OC
# Method in brief: as §1
# gefitinib = compound: COc1cc2ncnc(Nc3ccc(F)c(Cl)c3)c2cc1OCCCN1CCOCC1 [gefitinib]
# Method in brief: as §1
# [3] = compound: COc1cccc2cc(-c3nc([C@H]4CC[C@H](C(=O)O)CC4)n4ncnc(N)c34)[nH]c12
# Method in brief: as §1
# lapatinib = compound: CS(=O)(=O)CCNCc1ccc(-c2ccc3ncnc(Nc4ccc(OCc5cccc(F)c5)c(Cl)c4)c3c2)o1 [lapatinib]
# Method in brief: as §1
# pictilisib = compound: CS(=O)(=O)N1CCN(Cc2cc3nc(-c4cccc5[nH]ncc45)nc(N4CCOCC4)c3s2)CC1 [pictilisib]
# Method in brief: as §1
# [4] = compound: CS(=O)(=O)c1ccc(-c2cnc(N)c(C(=O)Nc3ccccc3)n2)cc1
# Method in brief: as §1
# crizotinib = compound: C[C@@H](Oc1cc(-c2cnn(C3CCNCC3)c2)cnc1N)c1c(Cl)ccc(F)c1Cl [crizotinib]
# Method in brief: as §1
# [5] = compound: C[C@@H]1COCCN1C2=NC(=NC(=C2)C3(CC3)S(=O)(=O)C)C4=C5C=CNC5=CC=C4
# Method in brief: as §1
# [6] = compound: C[C@H](C1=CC=C(C=C1)C(=O)NC2=C3C=CNC3=NC=C2)N
# Method in brief: as §1
# duvelisib = compound: C[C@H](Nc1ncnc2nc[nH]c12)c1cc2cccc(Cl)c2c(=O)n1-c1ccccc1 [duvelisib]
# Method in brief: as §1
# gandotinib = compound: Cc1cc(Nc2cc(CN3CCOCC3)c3nc(C)c(Cc4ccc(Cl)cc4F)n3n2)n[nH]1 [gandotinib]
# Method in brief: as §1
# tozasertib = compound: Cc1cc(Nc2cc(N3CCN(C)CC3)nc(Sc3ccc(NC(=O)C4CC4)cc3)n2)n[nH]1 [tozasertib]
# Method in brief: as §1
# [7] = compound: Cc1cc(SCc2sc(-c3ccc(C(F)(F)F)cc3)nc2C)ccc1OCC(=O)O
# Method in brief: as §1
# doramapimod = compound: Cc1ccc(-n2nc(C(C)(C)C)cc2NC(=O)Nc2ccc(OCCN3CCOCC3)c3ccccc23)cc1 [doramapimod]
# Method in brief: as §1
# ispinesib = compound: Cc1ccc(C(=O)N(CCCN)[C@@H](c2nc3cc(Cl)ccc3c(=O)n2Cc2ccccc2)C(C)C)cc1 [ispinesib]
# Method in brief: as §1
# UniProt Q15738, sequence (Q15738 whole entry, looked up): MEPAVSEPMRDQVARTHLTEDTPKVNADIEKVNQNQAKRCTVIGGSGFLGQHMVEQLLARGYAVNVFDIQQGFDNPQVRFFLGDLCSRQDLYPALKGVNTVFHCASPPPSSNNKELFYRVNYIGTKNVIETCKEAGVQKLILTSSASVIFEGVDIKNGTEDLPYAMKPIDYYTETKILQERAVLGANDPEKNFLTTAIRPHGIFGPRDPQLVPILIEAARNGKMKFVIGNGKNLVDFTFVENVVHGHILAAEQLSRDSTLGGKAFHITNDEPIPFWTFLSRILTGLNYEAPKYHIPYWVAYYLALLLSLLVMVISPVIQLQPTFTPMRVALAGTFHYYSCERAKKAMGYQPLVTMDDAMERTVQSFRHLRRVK
# UniProt Q9UMY1, sequence (Q9UMY1 whole entry, looked up): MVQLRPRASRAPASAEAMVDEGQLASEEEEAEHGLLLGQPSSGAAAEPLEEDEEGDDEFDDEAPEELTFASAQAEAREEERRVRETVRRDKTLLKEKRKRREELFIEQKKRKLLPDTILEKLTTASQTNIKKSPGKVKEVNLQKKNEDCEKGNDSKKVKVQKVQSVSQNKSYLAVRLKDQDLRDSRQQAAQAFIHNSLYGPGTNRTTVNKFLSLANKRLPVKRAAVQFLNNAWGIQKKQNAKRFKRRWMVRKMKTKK
# UniProt O14950, sequence (O14950 whole entry, looked up): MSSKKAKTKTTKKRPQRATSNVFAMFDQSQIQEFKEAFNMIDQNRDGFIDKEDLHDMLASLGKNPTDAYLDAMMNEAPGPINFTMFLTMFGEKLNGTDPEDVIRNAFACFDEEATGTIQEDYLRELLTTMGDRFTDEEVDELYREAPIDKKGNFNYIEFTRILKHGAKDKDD
# UniProt Q8NCF5, sequence (Q8NCF5 whole entry, looked up): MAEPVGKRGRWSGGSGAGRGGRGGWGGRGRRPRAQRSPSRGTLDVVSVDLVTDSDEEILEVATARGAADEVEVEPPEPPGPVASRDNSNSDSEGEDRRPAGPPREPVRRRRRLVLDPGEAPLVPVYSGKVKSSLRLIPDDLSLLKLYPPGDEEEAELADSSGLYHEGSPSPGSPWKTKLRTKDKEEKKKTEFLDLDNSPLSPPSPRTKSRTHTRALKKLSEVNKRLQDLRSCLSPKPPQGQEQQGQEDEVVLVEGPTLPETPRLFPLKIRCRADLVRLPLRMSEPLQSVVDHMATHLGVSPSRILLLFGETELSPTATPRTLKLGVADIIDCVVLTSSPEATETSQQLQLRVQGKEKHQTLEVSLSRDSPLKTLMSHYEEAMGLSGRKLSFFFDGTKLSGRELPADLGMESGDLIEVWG
# UniProt P52701, sequence (P52701 whole entry, looked up): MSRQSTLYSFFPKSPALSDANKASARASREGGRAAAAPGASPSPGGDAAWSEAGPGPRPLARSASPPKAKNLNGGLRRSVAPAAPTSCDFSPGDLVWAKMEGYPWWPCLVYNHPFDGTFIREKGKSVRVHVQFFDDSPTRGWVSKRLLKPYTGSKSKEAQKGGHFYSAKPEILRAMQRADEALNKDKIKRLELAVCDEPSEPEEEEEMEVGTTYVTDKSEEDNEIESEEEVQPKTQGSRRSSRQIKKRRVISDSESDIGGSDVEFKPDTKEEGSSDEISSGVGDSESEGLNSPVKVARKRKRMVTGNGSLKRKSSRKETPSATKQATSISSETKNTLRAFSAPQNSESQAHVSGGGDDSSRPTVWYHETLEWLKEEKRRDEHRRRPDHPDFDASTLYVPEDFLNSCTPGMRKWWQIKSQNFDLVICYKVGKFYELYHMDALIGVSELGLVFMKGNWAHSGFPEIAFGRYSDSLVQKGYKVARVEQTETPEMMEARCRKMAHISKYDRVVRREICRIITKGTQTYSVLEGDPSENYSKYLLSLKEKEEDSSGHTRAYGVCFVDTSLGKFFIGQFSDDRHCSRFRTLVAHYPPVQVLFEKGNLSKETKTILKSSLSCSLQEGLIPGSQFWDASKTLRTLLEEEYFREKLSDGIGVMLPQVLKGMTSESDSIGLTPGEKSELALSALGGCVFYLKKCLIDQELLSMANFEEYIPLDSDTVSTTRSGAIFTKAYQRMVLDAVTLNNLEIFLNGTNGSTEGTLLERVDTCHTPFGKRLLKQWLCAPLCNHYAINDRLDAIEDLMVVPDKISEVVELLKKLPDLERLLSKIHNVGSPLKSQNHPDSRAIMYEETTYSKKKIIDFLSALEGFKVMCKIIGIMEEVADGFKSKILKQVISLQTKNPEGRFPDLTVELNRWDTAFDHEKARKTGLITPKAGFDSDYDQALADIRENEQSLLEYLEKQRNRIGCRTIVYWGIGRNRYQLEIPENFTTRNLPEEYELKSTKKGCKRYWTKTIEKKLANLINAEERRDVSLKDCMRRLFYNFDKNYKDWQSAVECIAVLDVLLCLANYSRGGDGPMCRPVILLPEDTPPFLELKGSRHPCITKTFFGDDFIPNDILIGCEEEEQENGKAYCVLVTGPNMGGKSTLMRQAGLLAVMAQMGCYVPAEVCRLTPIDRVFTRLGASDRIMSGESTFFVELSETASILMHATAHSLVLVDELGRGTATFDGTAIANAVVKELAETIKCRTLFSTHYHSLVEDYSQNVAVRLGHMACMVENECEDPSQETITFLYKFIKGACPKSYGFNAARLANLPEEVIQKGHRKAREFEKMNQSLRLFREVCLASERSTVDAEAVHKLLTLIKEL
# UniProt P57740, sequence (P57740 whole entry, looked up): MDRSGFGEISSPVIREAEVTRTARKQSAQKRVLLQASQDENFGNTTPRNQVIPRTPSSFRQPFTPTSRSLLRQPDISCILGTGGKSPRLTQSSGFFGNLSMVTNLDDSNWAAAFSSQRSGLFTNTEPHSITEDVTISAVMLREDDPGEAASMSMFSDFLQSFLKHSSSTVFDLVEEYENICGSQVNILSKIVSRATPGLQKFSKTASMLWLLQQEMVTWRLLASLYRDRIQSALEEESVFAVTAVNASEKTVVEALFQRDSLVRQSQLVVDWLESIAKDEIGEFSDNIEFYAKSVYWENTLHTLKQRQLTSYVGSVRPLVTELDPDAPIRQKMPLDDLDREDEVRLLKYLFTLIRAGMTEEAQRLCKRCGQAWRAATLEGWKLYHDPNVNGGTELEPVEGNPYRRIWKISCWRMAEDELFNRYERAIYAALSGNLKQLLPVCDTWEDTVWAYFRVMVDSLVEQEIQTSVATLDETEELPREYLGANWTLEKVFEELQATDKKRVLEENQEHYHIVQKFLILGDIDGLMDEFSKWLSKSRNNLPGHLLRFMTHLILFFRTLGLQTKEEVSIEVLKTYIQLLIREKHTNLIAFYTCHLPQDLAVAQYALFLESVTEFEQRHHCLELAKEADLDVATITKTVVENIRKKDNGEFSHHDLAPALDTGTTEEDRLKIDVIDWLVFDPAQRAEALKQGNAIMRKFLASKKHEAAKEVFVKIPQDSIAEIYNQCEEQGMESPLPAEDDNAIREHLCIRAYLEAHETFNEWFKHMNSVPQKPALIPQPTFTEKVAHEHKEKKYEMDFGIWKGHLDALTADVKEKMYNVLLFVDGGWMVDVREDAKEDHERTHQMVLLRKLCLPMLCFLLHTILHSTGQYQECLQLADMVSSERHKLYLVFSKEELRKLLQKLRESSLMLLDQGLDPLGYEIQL
# UniProt Q86WC4, sequence (Q86WC4 whole entry, looked up): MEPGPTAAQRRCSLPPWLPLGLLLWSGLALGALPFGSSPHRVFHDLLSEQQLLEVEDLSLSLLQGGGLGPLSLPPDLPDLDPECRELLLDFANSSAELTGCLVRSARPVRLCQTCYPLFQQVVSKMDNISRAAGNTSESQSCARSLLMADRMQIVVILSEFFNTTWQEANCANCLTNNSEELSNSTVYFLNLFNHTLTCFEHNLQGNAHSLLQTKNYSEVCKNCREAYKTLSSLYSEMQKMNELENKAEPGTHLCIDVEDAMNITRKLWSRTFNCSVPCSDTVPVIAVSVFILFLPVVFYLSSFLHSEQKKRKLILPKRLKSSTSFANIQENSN
# UniProt Q8N543, sequence (Q8N543 whole entry, looked up): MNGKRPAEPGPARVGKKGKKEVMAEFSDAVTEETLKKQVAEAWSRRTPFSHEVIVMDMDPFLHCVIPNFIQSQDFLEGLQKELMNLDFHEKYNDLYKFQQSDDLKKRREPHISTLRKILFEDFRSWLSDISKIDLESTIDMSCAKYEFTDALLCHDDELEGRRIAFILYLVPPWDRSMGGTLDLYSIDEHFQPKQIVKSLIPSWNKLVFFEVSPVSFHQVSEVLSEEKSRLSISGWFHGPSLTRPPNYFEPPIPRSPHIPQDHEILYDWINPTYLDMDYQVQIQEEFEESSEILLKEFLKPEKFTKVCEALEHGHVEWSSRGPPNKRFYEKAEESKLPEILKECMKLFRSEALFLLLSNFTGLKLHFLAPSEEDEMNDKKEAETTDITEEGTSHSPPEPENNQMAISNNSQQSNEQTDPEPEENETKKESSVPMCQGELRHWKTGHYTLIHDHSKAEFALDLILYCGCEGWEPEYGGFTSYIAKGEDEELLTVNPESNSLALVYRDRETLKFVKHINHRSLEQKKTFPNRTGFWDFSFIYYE
Target,log2 fold change [1],log2 fold change (filanesib),log2 fold change (zotarolimus),log2 fold change (idasanutlin),log2 fold change (alisertib),log2 fold change [2],log2 fold change (gefitinib),log2 fold change [3],log2 fold change (lapatinib),log2 fold change (pictilisib),log2 fold change [4],log2 fold change (crizotinib),log2 fold change [5],log2 fold change [6],log2 fold change (duvelisib),log2 fold change (gandotinib),log2 fold change (tozasertib),log2 fold change [7],log2 fold change (doramapimod),log2 fold change (ispinesib)
OSTM1 (UniProt Q86WC4),-0.012,-0.122,0.007,0.002,-0.015,-0.09,-0.066,0.002,0.056,0.055,-0.014,-0.244,0.028,-0.021,-0.017,-0.225,-0.003,-0.033,0.041,-0.308 (active)
OGFR (UniProt Q9NZT2),-0.005,0.048,0.137,-0.042,-0.157,0.023,-0.015,-0.152,0,0.019,0.074,-0.067,0.034,0.19,-0.016,-0.058,0.021,0.133,0.082,-0.068
NUP107 (UniProt P57740),-0.005,0.233,0.032,0.026,0.007,-0.116,-0.073,-0.04,0.137,-0.13,0.101,-0.067,-0.083,-0.062,0.031,-0.229,0.028,0.093,0.11,-0.018
OSBPL8 (UniProt Q9BZF1),0.034,0.077,-0.067,-0.016,-0.052,-0.086,0.23,-0.22,0.142,-0.015,0.019,-0.179,-0.043,0.219,-0.207,-0.105,0.089,0.103,0.078,-0.433
MYL12B (UniProt O14950),-0.008,-0.052,0.111,-0.064,-0.06,0.022,-0.001,-0.018,0.047,-0.015,-0.016,-0.004,0.019,-0.32 (active),0.088,0.058,0.005,-0.003,0.025,0.097
NSUN2 (UniProt Q08J23),-0.153,-0.002,-0.046,0.021,-0.022,-0.235,0.015,-0.003,0.035,-0.088,-0.107,-0.034,0.031,0.008,-0.077,-0.151,0.065,0.053,0.067,-0.098
MRPL47 (UniProt Q9HD33),-0.068,0.183,0.072,-0.042,-0.087,-0.033,-0.134,-0.186,0.072,0.745 (active),0.039,0.019,-0.087,0.261,-0.076,0.625 (active),0.033,0.095,0.11,-0.237
NOL7 (UniProt Q9UMY1),-0.089,0.524,-0.024,0.157,-0.119,-0.086,-0.006,-0.142,0.169,-0.095,-0.054,0.065,-0.661,0.415,-0.201,0.124,-0.001,0.003,0.187,-0.052
OGFOD1 (UniProt Q8N543),-0.294 (active),-0.05,-0.02,-0.038,-0.021,0.001,0.015,0.041,-0.034,0.065,0.034,-0.001,0.042,0.003,0.046,-0.009,-0.02,-0.021,-0.015,-0.043
NOLC1 isoform 2 (UniProt Q14978),0.016,0.21,0.015,0.199,-0.112,-0.093,0.041,0.104,0.052,0.056,-0.019,-0.135,0.141,-0.154,-0.043,-0.023,-0.032,-0.038,0.047,0.179
MON2 isoform 5 (UniProt Q7Z3U7),-0.003,-0.017,0.101,-0.147,0.046,0.091,0.039,-0.004,0.036,0.048,0.044,-0.065,0.081,0.033,0.173,-0.105,0.011,0.171,0.077,-0.055
MSH6 (UniProt P52701),0.09,-0.154,0.088,-0.003,0.75,-0.017,0.068,-0.04,0.008,-0.026,0.075,-0.427,0.152,-0.018,0.009,-0.196,0.099,0.185,-0.053,-0.087
NFATC2IP (UniProt Q8NCF5),-0.008,-0.015,-0.021,-0.141,0.01,0.026,0,0.056,0.029,0.098,0.014,0.023,0.195,-0.009,0.121,0.011,0.03,0.045,-0.03,0.024
NSDHL (UniProt Q15738),0.006,-0.11,0.04,0.208,0.033,-0.062,0.021,0,0.185,0.023,0.04,0.314 (active),0.045,-0.105,0.024,0.239,0.083,0.058,0.22 (active),-0.016
MRPS24 (UniProt Q96EL2),-0.153,0.047,0.088,-0.134,-0.104,0.096,-0.056,-0.014,0.047,-0.174,0.014,-0.031,0.192,0.082,-0.009,-0.117,0.048,0.094,-0.028,-0.427 (active)
